Test [1] is described as follows: Wnt pathway potentiators raising nuclear beta-catenin – imaging, WNT3A-conditioned medium, mouse C2C12, NPC library, primary screen (AID 1117326; in the data active = nuclear beta-catenin stimulation mostly above about 4.2%, no sharp cut-off; inactive = mostly below about 10%; note: reference of the scale not given here). The settings on record: stronger effect = higher value.
The nature of test [2]: stimulators of insulin release from INS-1E, primary screen, cell-based, 5 mM glucose, NPC library (AID 1117329;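 active = compound raises insulin release from rat beta cells at 5 mM glucose, no numeric limit stated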; note: reference of the scale not given here). The settings on record: rat INS-1E insulin secretion, at 10 µM, stronger effect = higher value.
Test [3] in a line: growth inhibition of GSK3B-pretreated HCT116 cells – cell-based, CellTiter-Glo, 0.2 to 20 µM (AID 1117336;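 active = compounds lowering colon cancer cell viability after pretreatment blocking the GSK3B kinase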). The settings on record: HCT116 viability after GSK3B inhibitor, at 20 µM, stronger effect = higher value.
Test [4] can be described thus: inhibition of endothelial tube formation, primary screen, imaging, VEGF stimulated, CD31 staining, tube area, NPC library (AID 1117340;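 active = compound that reduces growth-factor-driven endothelial tube area in a mixed cell culture, no cutoff stated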). As to conditions: VEGF-stimulated ADSC/ECFC co-culture, at 10 µM, stronger effect = higher value.
A short description of test [5]: GLP1 release stimulators, primary, NCI-H716, NPC library (AID 1117341;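 active = compound raises GLP1 secretion from the human gut endocrine cells, with no numeric limit stated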; note: reference of the scale not given here). The settings on record: NCI-H716 cells, at 10 µM, stronger effect = higher value.
Test [6] in a line: HCT116 colon cancer cell growth inhibition, primary screen, CellTiter-Glo luminescence, NPC library (AID 1117342;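 active = compounds that lower survival of HCT116 colon cancer cells in the luminescence readout, no numeric limit stated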). As to conditions: at 20 µM (top of the series).
Test [7] can be described thus: reduced SW480 viability measured with CellTiter-Glo, NPC library, primary (AID 1117343;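 active = compounds that lower viability of the colon cancer cells in the luminescence readout, with no numeric limit stated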). As to conditions: CellTiter-Glo luminescence; at 20 µM (top of the series) unless noted.
Test [8] is described as follows: NPC library primary testing for decreased DLD-1 cell viability via CellTiter-Glo (AID 1117346;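 active = compounds that lower survival of DLD-1 colon cancer cells in the luminescence readout, no cutoff given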). The settings on record: DLD-1 viability, CellTiter-Glo luminescence; at 20 µM (top of the series).
Test [9] in a line: viability loss with induced miR-34 in A549 – imaging, A549 dox-inducible miR-34, nuclei and caspase counts, primary screen (AID 1347080). As to conditions: A549 miR-34 inducible, Hoechst nuclei count, 48 h.
The nature of test [10]: blockers of cellular phospholipid synthesis – cell-based, LOPAC library, screen 4, primary screen (AID 1347384; call rule not given here). As to conditions: animal cells, phospholipid biosynthesis inhibition screen; at 10 µM.
Test [11] can be described thus: galactose survival enhancers in mitochondrial complex I cybrids – cell-based, galactose medium, ATP luminescence, primary screen (AID 1645843;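 active = z-score of at least 1.8 in each of two replicates, scored against plate mean and spread of sample wells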;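 note: positive z means more ATP and so rescue of galactose-driven cybrid death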). The settings on record: complex I mutant cybrid cells, 72 h, stronger effect = higher value.
Test [12] is described as follows: P. berghei load reduction in hepatocytes – cell-based, HepG2, luciferase luminescence, HepG2 viability, primary screen (AID 624349; in the data active = parasite load remaining mostly below about 12%, no sharp cut-off; inactive = mostly above about 10%;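 note: 100% = mean of DMSO negative control wells on the same plate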). The settings on record: P. berghei liver stage in HepG2, luciferase luminescence, concentration not given here; parasite load remaining: stronger effect = lower value; viability: measured here: HepG2 viability without parasites.
A short description of test [13]: MELAS cybrid and Rieske KO viability enhancers – cell-based, MELAS cybrids, Rieske KO mouse fibroblasts, CellTiter-Glo, primary screen (AID 1508586;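 active = mean z-score across replicates of 1.96 or higher in either the MELAS or the Rieske mutant cell line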;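 note: z relative to plate mean and SD of compound and empty wells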). The settings on record: low glucose.
Where [14] appears, read: stronger effect = lower value, cell number ratio, induced over uninduced.
[15] abbreviates: measured here: relative caspase fold change +Dox/-Dox.
Where [16] appears, read: measured here: total cells with miR-34 induction, stronger effect = lower value.
Setting [17] is: measured here: total cells without miR-34 induction.
Setting [18] is: MELAS cybrid survival, CellTiter-Glo 48 h, stronger effect = higher value.
Setting [19] is: Rieske KO mouse fibroblast survival, CellTiter-Glo 72 h.

SMILES strings stand for the structures. Where “and” joins values, the source holds several entries; their conditions need not be identical. Equal entries are not always repeated. Calls of active or inactive are those of the source.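 Rule for the calls, unless noted: active = compounds whose cell count with miR-34 switched on is under 0.7 times the count with it off; inactive = the rest.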

With `CC(C)(C)c1ccc(C(=O)CCCN2CCC(OC(c3ccccc3)c3ccccc3)CC2)cc1`, the nuclear beta-catenin stimulation is 0.6% (inactive) in [1] (at 10 µM) and 11.9% in test [1] (stimulation, at 2 µM). Also, the insulin secretion stimulation in test [2] is 1% (inactive). Moreover, the viability decrease in [3] was 111% (active). In test [4], the tube area decrease was 102% (active). Also, the GLP1 secretion stimulation in test [5] is 6% (inactive). In addition, the inhibition of viability in test [6] is 114% (active). The viability decrease (inhibition) is 133% (active) in test [7] and 101% (active) in test [8]. Besides, the fold change in test [9] (setting [14]) is 1.42 (inactive); in [9] (setting [15]), 0.93. For the same compound, the cell count in test [9] (setting [16]) came to 1290; in test [9] (setting [17]), 913. Also, in test [10], the result was inactive. In test [11], the z-score was -0.865 (inactive).

Take `O=C(O)CN(CCOCCOCCN(CC(=O)O)CC(=O)O)CC(=O)O`: the nuclear beta-catenin stimulation in test [1] (at 10 µM) is 0% (inactive); in test [1] (stimulation, at 2 µM), 0%. In addition, the insulin secretion stimulation in test [2] is 1.45% (inactive). In addition, the viability decrease in test [3] was 16.3% (inactive). Moreover, the tube area decrease in [4] is 6.4% (inactive). For the same compound, the GLP1 secretion stimulation in [5] was 1.8% (inactive). In addition, the inhibition of viability in test [6] was 5.2% (inactive). Also, the viability decrease (inhibition) in test [7] is -13.8% (inactive); in test [8], 1.8% (inactive). The figures for the fold change in test [9] (setting [14]) and in [9] (setting [15]) were 0.942 (inactive) and 1.12, respectively. Also, the figures for the cell count in [9] (setting [16]) and in test [9] (setting [17]) were 9820 and 10400, respectively. Also, the compound was classed as inactive in test [10]. In addition, the z-score in [11] was 0.34 (inactive).

As for `CC(=O)[C@@]1(O)CC[C@H]2[C@@H]3CCC4=CC(=O)CC[C@]4(C)[C@H]3CC[C@@]21C`, the parasite load remaining in test [12] is 0.96% (inactive). Besides, the viability in test [12] is 66%. The nuclear beta-catenin stimulation in [1] (at 10 µM) is 1.2% (inactive); in test [1] (stimulation, at 2 µM), 2.3%. Moreover, in test [2], the insulin secretion stimulation was 0.95% (inactive). Also, the viability decrease in test [3] is 14.3% (inactive). Also, in [4], the tube area decrease is -5.3% (inactive). Further, the GLP1 secretion stimulation in [5] was 2% (inactive). The inhibition of viability in [6] is 20.1% (inactive). In addition, the viability decrease (inhibition) is 10.2% (inactive) in test [7] and -4.1% (inactive) in test [8]. The fold change was 0.967 (inactive) and 0.853 (inactive) in [9] (setting [14]); 1.72 and 1.68 in test [9] (setting [15]). The cell count in test [9] (setting [16]) was 8400 and 8890; in [9] (setting [17]) it was 8690 and 10400. Moreover, the call in test [10] was inactive. The z-score is -0.428 (inactive) in test [13] (setting [18]); 0.151 in test [13] (setting [19]); -0.055 (inactive) and -1.24 (inactive) in [11].

As for `CCCCCCCCCCCCCCCCO`, the nuclear beta-catenin stimulation in test [1] (at 10 µM) is -0.4% (inactive); in test [1] (stimulation, at 2 µM), 0.7%. In addition, the insulin secretion stimulation in test [2] was -0.5% (inactive). For the same compound, the viability decrease in [3] is -1.35% (inactive). Moreover, the tube area decrease in [4] is -0.9% (inactive). For the same compound, the GLP1 secretion stimulation in test [5] was -3.8% (inactive). Further, the inhibition of viability in test [6] is -2.3% (inactive). Besides, the values for the viability decrease (inhibition) in [7] and in test [8] were 21.5% (inactive) and 5.6% (inactive), respectively. The fold change is 0.9 (inactive) in [9] (setting [14]) and 0.439 in test [9] (setting [15]). The cell count in test [9] (setting [16]) was determined as 8310; in [9] (setting [17]), 9230. In addition, the z-score in test [13] (setting [18]) was -0.285 (inactive); in test [13] (setting [19]) it was -0.121.

As to `CC(C=CC=C(C)C=CC1=C(C)CCCC1(C)C)=CC=CC=C(C)C=CC=C(C)C=CC1=C(C)CCCC1(C)C`, the nuclear beta-catenin stimulation is 1.5% (inactive) in [1] (at 10 µM) and 1.5% in test [1] (stimulation, at 2 µM). Further, the insulin secretion stimulation in test [2] was 3.2% (inactive). In addition, the viability decrease in test [3] was -39.2% (inactive). Besides, the tube area decrease in test [4] was 5.4% (inactive). For the same compound, the GLP1 secretion stimulation in test [5] was 5.7% (inactive). Moreover, the inhibition of viability in test [6] is 1.37% (inactive). Moreover, the viability decrease (inhibition) in test [7] was 19.1% (inactive); in test [8] it was 3.2% (inactive). The results for the fold change in [9] (setting [14]) and in [9] (setting [15]) were 0.877 (inactive) and 0.984, respectively. Further, the cell count is 7760 in [9] (setting [16]) and 8840 in test [9] (setting [17]). In addition, the z-score in test [13] (setting [18]) was -0.304 (inactive); in test [13] (setting [19]), 0.553.

In the case of `CN(C)CCN1C(=O)c2ccccc2N(C)c2ccccc21`, the parasite load remaining in [12] is 18.6% (inactive). Also, the viability in test [12] was 64.5%. The nuclear beta-catenin stimulation was 0.8% (inactive) in [1] (at 10 µM) and -0.9% in test [1] (stimulation, at 2 µM). In addition, the insulin secretion stimulation in test [2] was 14.4% (inactive). Moreover, in test [3], the viability decrease is 8.2% (inactive). In addition, the tube area decrease in test [4] is 11.6% (inactive). Besides, the GLP1 secretion stimulation in [5] is 4% (inactive). Also, in [6], the inhibition of viability is 0.3% (inactive). In addition, the viability decrease (inhibition) in [7] is 35.8% (inactive); in test [8] it was -35.8% (inactive). The fold change is 0.889 (inactive) in test [9] (setting [14]) and 1.32 in test [9] (setting [15]). Moreover, the cell count in test [9] (setting [16]) was determined as 10000; in test [9] (setting [17]) it was 11300. The z-score in test [13] (setting [18]) was 0.44 (inactive) and -0.381 (inactive); in test [13] (setting [19]), 0.025 and -0.152; in test [11], 0.475 (inactive).

On to `O=S(=O)(O)Oc1ccc(C(c2ccc(OS(=O)(=O)O)cc2)c2ccccn2)cc1`, for which the nuclear beta-catenin stimulation in test [1] (at 10 µM) is -1.8% (inactive); in [1] (stimulation, at 2 µM), 1.7%. Also, the insulin secretion stimulation in test [2] is -1.2% (inactive). The viability decrease in test [3] was -2.3% (inactive). Moreover, the tube area decrease in test [4] was 11.8% (inactive). The GLP1 secretion stimulation in [5] is 1.3% (inactive). The inhibition of viability in [6] is -5.5% (inactive). The viability decrease (inhibition) is -2.2% (inactive) in test [7] and -5.9% (active) in test [8]. Moreover, the figures for the fold change in test [9] (setting [14]) and in test [9] (setting [15]) were 0.9 (inactive) and 1.41, respectively. The cell count in [9] (setting [16]) is 8720; in test [9] (setting [17]) it was 9690. The z-score was -0.185 (inactive) in test [13] (setting [18]) and -0.14 in test [13] (setting [19]).

For the compound `O=c1[nH]c2ccccc2n1CCCN1CCN(C(c2ccccc2)c2ccccc2)CC1`, in test [12], the parasite load remaining was 29.6% (inactive). The viability in test [12] was determined as 106%. Moreover, the nuclear beta-catenin stimulation in test [1] (at 10 µM) was 2.7% (inactive); in [1] (stimulation, at 2 µM), 2%. The insulin secretion stimulation in test [2] was 1.95% (inactive). The viability decrease in test [3] was 72% (active). In test [4], the tube area decrease was 20.5% (inactive). In test [5], the GLP1 secretion stimulation is 1.4% (inactive). Further, in test [6], the inhibition of viability was 76.3% (active). The viability decrease (inhibition) in test [7] was 110% (active); in test [8], 78.8% (active). Also, the fold change in test [9] (setting [14]) was 0.906 (inactive); in test [9] (setting [15]), 1.22. For the same compound, the cell count in [9] (setting [16]) stood at 8130; in test [9] (setting [17]), 8980. Besides, the values for the z-score in [13] (setting [18]), in test [13] (setting [19]) and in test [11] were -0.355 (inactive), -0.351 and -1.56 (inactive), respectively.

In the case of `C=CCNC(N)=S`, the nuclear beta-catenin stimulation is 5.1% (inactive) in test [1] (at 10 µM) and 2.3% in test [1] (stimulation, at 2 µM). In addition, the insulin secretion stimulation in [2] is -0.8% (inactive). Further, the viability decrease in test [3] was -2.15% (inactive). The tube area decrease in test [4] is -31.3% (inactive). Further, in test [5], the GLP1 secretion stimulation is -0.3% (inactive). Moreover, in [6], the inhibition of viability was -19.1% (inactive). Further, the values for the viability decrease (inhibition) in test [7] and in test [8] were 23.8% (active) and -4.7% (inactive), respectively. Further, the fold change in test [9] (setting [14]) is 0.867 (inactive) and 0.831 (inactive); in test [9] (setting [15]), 1.24 and 0.686. In addition, the cell count in test [9] (setting [16]) was 7540 and 8140; in [9] (setting [17]), 8690 and 9790. The z-score in test [13] (setting [18]) was -0.239 (inactive); in test [13] (setting [19]), -0.148.

These data come from PubChem BioAssay.
